IL1B secr inh: qHTS for Inhibitors of Inflammasome Signaling: IL-1-beta AlphaLISA Primary Screen | 360,000 tested, 4.7% active | activity change, % at 57.5 µM | THP-1 LPS/ATP IL-1B secretion, AlphaLISA, 16 h; stronger effect = lower value | AID 743279, 2014; in the data active = activity change below about -50%; inconclusive = mostly about -30% to -49%
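THP-1 cells pretreated 1 hr with compounds (up to 57.5 uM final), then stimulated with LPS (250 ng/mL final) plus ATP (1.25 mM final); secreted IL-1B measured by AlphaLISA after 16 hr, decreased signal indicating inhibition.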
DT40 TDP1 no CPT: qHTS for Inhibitors of human tyrosyl-DNA phosphodiesterase 1 (TDP1): qHTS in cells in absence of CPT | DT40 Tdp1-/- hTDP1 cells, no CPT, ATP luminescence, 48 h | 420,000 tested, 15% active | Potency, µM (series often up to 46.2 µM), inactives show top-dose activity change, negative = growth inhibition, usual class: inhibitors | AID 686978, 2013; note: potency is the fitted concentration of half-maximal effect; nearly all actives have a fitted effect of over 55% in size
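Seeded 400 DT40-hTDP1 cells/well (vehicle DMSO, no 20 nM CPT); pinned compounds; ≥48 hr at 37 °C; CellTiter-Glo luminescence as viability measure.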
TDP1 cell CPT: qHTS for Inhibitors of human tyrosyl-DNA phosphodiesterase 1 (TDP1): qHTS in cells in presence of CPT. chicken DT40 Tdp1-/-;hTDP1 cells + 20 nM CPT, ATP luminescence, 48 h. Potency, µM (series often up to 46.2 µM), without a hit: at the highest dose activity change, negative = growth inhibition, hits mostly inhibitors. 420,000 tested, 12% active. AID 686979, 2013; note: potency is the fitted concentration of half-maximal effect; nearly all actives have a fitted effect of over 55% in size
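Cell growth measured by CellTiter-Glo luminescence after a minimum 48 h, 37 C compound exposure with 20 nM CPT in Tdp1-knockout DT40 cells stably expressing hTDP1, seeded 400/well; qHTS titration format.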
RORg inh: qHTS for inhibitors of ROR gamma transcriptional activity; Nuclear receptor ROR-gamma (Mus musculus), P51450; Potency, µM (series often up to 53.6 µM), for the others: at the highest dose activity change, negative = inhibition, usual class: inhibitors; 310,000 tested, 5.4% active; Drosophila S2 Gal4-RORgamma UAS-luciferase reporter, 20 h; note: potency is the fitted concentration of half-maximal effect; nearly all actives have a fitted effect of over 60% in size
Target sequence (P51450 whole entry, looked up, the tested form may be a part): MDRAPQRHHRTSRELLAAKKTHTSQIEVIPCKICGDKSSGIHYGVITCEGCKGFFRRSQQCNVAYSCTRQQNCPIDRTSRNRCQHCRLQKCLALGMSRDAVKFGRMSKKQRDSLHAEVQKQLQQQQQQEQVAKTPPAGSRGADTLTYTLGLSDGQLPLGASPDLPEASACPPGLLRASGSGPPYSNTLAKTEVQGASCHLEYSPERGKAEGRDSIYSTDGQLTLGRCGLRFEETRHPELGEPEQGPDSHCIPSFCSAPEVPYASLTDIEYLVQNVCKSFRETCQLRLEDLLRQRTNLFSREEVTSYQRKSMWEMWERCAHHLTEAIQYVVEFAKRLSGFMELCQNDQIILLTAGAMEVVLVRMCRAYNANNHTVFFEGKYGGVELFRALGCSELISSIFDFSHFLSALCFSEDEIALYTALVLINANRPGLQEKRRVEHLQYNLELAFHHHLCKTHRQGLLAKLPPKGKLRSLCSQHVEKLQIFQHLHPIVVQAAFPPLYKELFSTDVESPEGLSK
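Drosophila S2 cells stably expressing Gal4-DBD/mouse RORγ fusion under metallothionein promoter plus UAS-luciferase; compound 1 h, then 700 uM CuSO4 induction for 20 h at ambient temperature; inhibition read as reduced luminescence.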
Gal4-VP16 FLuc: VP16 counterscreen qHTS for inhibitors of ROR gamma transcriptional activity. Potency, µM (doses to about 53.6 µM), for the others: top-dose activity, negative = inhibition, usual class: inhibitors. AID 2546, 2010. 310,000 tested, 3.5% active. Drosophila S2 Gal4-VP16 UAS-luciferase, luminescence, 20 h;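 note: Gal4-VP16 expression switched on by copper sulfate through the metallothionein promoter; potency is the fitted concentration of half-maximal effect; nearly all actives have a fitted effect of over 50% in size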
LDHA inh: qHTS assay for inhibitors of human lactate dehydrogenase; purified LDHA, NADH/diaphorase-resazurin fluorescence; stronger effect = lower value; L-lactate dehydrogenase A chain (Homo sapiens), P00338; 480,000 tested, 0.15% active; activity change, % (values are at about 110 or 230 µM); AID 1347041, 2019; in the data active = activity change below about -30%; inconclusive = mostly about -25% to -30%;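 note: plate controls were DMSO wells for no effect and wells without enzyme for full effect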
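Enzyme activity of human lactate dehydrogenase 5 (2 nM; 0.06 mM NADH, 0.2 mM pyruvate, 5 min, RT) is measured via a resazurin/diaphorase fluorescence readout of residual NADH.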
An asterisk follows results filed as active; u = inconclusive; x = no result shown; [ ] = remark or other dose. Rows were chosen to be rich in hits. Some 18% of all compounds tested hit in one or more screens of this group. Unless noted, calls come from the whole dose curve; as a rule, active = well fitted curve in the direction sought with a large enough effect; inconclusive = small, poorly fitted or top-dose-only effect, or another doubt; inactive = no such curve, though single readings can be large; an effect the other way counts as inactive or inconclusive. Unless noted, % is set by controls: 0 for no effect and ±100 for the full control effect.

SMILES	IL1B secr inh	DT40 TDP1 no CPT	TDP1 cell CPT	RORg inh	Gal4-VP16 FLuc	LDHA inh
COc1cccc(N2CCN(C(=O)CN(C)S(=O)(=O)c3ccc4c(c3)CCC(=O)N4)CC2)c1	7	18µM*	29µM*	-40%	2%	3
CCOP(=O)(OCC)c1nc(-c2ccccc2)oc1NCc1ccco1	x	x	x	x	x	5
O=C(Cc1cccs1)Nc1ccc(-c2nc3ccccc3[nH]2)cc1	-53*	21µM*	u	-19%	u	-4
O=C1CN(C(=O)COC(=O)CC23CC4CC(CC(C4)C2)C3)c2ccccc2N1	x	x	x	x	x	-1
CC(NC(=O)c1cccnc1)c1cccc(C(F)(F)F)c1 (stereo unspecified)	x	x	x	x	x	7
C(=C\c1ccccc1)/CN1CCN(C(CCc2ccccc2)c2nnnn2-c2ccc3c(c2)OCCO3)CC1 (stereo unspecified)	-30	21µM*	10µM*	x	x	-1
COc1ccccc1Nc1nc(N)nc(CSC(=S)N2CC(C)CC(C)C2)n1 (stereo unspecified)	-3	u	u	u	25µM*	-2
CCOCCN(C(=O)c1ccccc1Cl)c1cccc(C)c1C	x	u	26µM*	-38%	7%	-2
Cc1ccccc1CS(=O)(=O)c1snnc1C	-23	23%	-23%	-23%	18%	-15
COc1ccccc1-c1cc2nc(NCCOc3ccccc3)ccn2n1	-2	16µM*	18µM*	x	x	1
Cc1ccc(NCC(=O)N/N=C\c2ccc([N+](=O)[O-])o2)cc1	-64*	18µM*	13µM*	u	u	1
C/C(=C\C(=O)c1ccc(Br)cc1)NCc1ccc(C)cc1	0	u	-7%	u	5%	4
Cc1nn(-c2ccc(=O)[nH]n2)c2c1C(c1ccc(-c3ccc(F)cc3)o1)CC(=O)N2 (stereo unspecified)	x	x	x	x	x	3
C=CCn1c(-c2sccc2C)n[nH]c1=S	12	u	u	10µM*	u	-2
Cn1c(=O)c2c(SCCN3CCOCC3)nc(C3CCCC3)nc2n(C)c1=O	30	21µM*	16µM*	-15%	-8%	-1
CCOC(=O)COc1cc(N)c(Cl)cc1Cl	-53*	-5%	-1%	-7%	-8%	10
CN(CC(=O)NC(C)(C)C)C(=O)/C=C/c1ccc(C#N)cc1	x	x	x	x	x	4
O=C1C2CCCCC2C(=O)N1c1ccc(NC2CCN(Cc3ccccc3)CC2)c([N+](=O)[O-])c1 (stereo unspecified)	24	u	u	-16%	0%	0
CCc1cccc(NC(=O)C2CCC(CNS(=O)(=O)c3ccc(Br)s3)CC2)c1 (stereo unspecified)	x	u	u	x	x	4
COCCn1c(=O)c2c(nc(-n3nc(C)c(C)c3C)n2Cc2ccccc2)n(C)c1=O	x	x	x	x	x	-5
CCN(C(=O)c1ccco1)c1nc(-c2ccccc2)cs1	x	x	x	x	x	-34*
COc1cccc(CNCCOCCO)c1OC	6	-2%	9%	-2%	-11%	-9
CCOC(=O)Nc1ccc2c(c1)N(C(=O)CCN(CC)CC)c1ccccc1S2=O (stereo unspecified)	-100*	3.7µM*	2.6µM*	u	13µM*	2
O=c1c2cc(Cl)ccc2[nH]c(=S)n1Cc1ccccn1	23	u	18µM*	2.2µM*	3.2µM*	-1
Cc1ccc(C)c2[nH]c(=O)c(CN(CCN3CCOCC3)Cc3nnnn3CC3CCCO3)cc12 (stereo unspecified)	-3	-8%	-18%	-22%	-1%	9
SMILES	IL1B secr inh	DT40 TDP1 no CPT	TDP1 cell CPT	RORg inh	Gal4-VP16 FLuc	LDHA inh
COc1ccc(Cl)cc1NC(=O)CSc1cn(CC(=O)N2CCCC2)c2ccccc12	x	3.3µM*	12µM*	x	x	-1
O=[N+]([O-])c1cc(S(=O)(=O)NC2=NCCCCC2)ccc1NCC1CCCCC1	-5	u	16µM*	u	-10%	1
COc1cccc(CNC(=O)c2ccc(NC(=O)N3CCSc4nc(C)cc(C)c43)cc2)c1	x	x	x	x	x	7
CCN1CCN(c2oc(-c3cccs3)nc2C#N)CC1	x	x	x	x	x	-31*
CC(Oc1ccccc1)C(=O)OCc1nc(N)nc(N)n1 (stereo unspecified)	x	x	x	x	x	2
N/C(Cc1ccc([N+](=O)[O-])cc1)=N\OC(=O)C(c1ccccc1)c1ccccc1	u	-27%	u	u	10µM*	2
COc1ccc(C(=O)C(C)OC(=O)c2ccc(OCC3CCCO3)cc2)cc1 (stereo unspecified)	x	x	x	x	x	-1
COC(=O)N/N=C\c1ccc(OC/C=C/c2ccccc2)c(OC)c1	u	-9%	-21%	17%	-10%	-2
OCC1(CCc2ccccc2)CCCN(C/C=C/c2ccccc2)C1 (stereo unspecified)	u	u	7%	-2%	-14%	2
COc1ccc(-c2noc(CCC(=O)Nc3ccn(C)n3)n2)cc1OC	x	x	x	x	x	-6
CCn1c(C(=O)N2CCC(C(=O)NCCCOC)CC2)cc2sccc21	x	-12%	-21%	x	x	0
COc1cc(/C=C/C(=O)Nc2ccc(OC)c(S(=O)(=O)N3CCOCC3)c2)ccc1OC(F)F	-20	16µM*	18µM*	x	x	-4
Nc1c(C(=O)Nc2ccccc2)sc2nc3c(c(-c4ccco4)c12)CCCC3	-51*	u	u	26%	-7%	-4
CCOc1cc(NC(=O)Nc2ccc(F)cc2)c(OCC)cc1NC(=O)CC	0	5%	-2%	13%	1%	0
CC(SC1=NCCS1)C(=O)Nc1nnc(-c2ccc(Br)cc2)s1 (stereo unspecified)	-20	u	u	8.9µM*	10µM*	2
O=C(Nc1cccc(C(F)(F)F)c1)C1Cc2c(-c3ccccc3Oc3ccccc3)ccnc2O1 (stereo unspecified)	-23	16µM*	23µM*	x	x	-3
CS(=O)(=O)Cc1ccc(C(=O)Nc2cccc(-c3nc4ccccc4[nH]3)c2)cc1	-3	13µM*	u	27%	-16%	-4
Cn1nc(C(=O)NCCc2ccc(Cl)cc2)c2c1-c1ccccc1S(=O)(=O)C2	-5	29µM*	u	u	-11%	-3

Screening data as filed in PubChem.
